ALOX12 inh – ALOX12 (human) lipoxygenase inhibition; AID 1671190; Potency, µM (top dose mostly 108 µM), without a hit: at the top dose activity change, negative = inhibition, hits mostly inhibitors; 580,000 tested, 1.1% active; P18054; purified 12hLO, xylenol orange hydroperoxide absorbance; note: % is set by controls: 0 for no effect and ±100 for the full control effect
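Purified human 12hLO at 150 nM in 25 mM Hepes, 0.01% Triton X-100, pH 7.0, preincubated 15 min at room temperature with compound. Reaction started with 40 uM arachidonic acid, 30 min at room temperature. Hydroperoxide measured by Fe-xylenol orange, 573/405 nm absorbance ratio.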
Anesthetic bind – candidate novel general anesthetic via apoferritin binding. P02791. apoferritin/1-aminoanthracene competitive binding, fluorescence. Potency, µM (series often up to 77.5 µM), for the others: top-dose activity change, negative = displacement, most hits filed as inhibitors. 350,000 tested, 0.074% active; note: % is set by controls: 0 for no effect and ±100 for the full control effect; nearly all actives have a fitted effect of over 20% in size
Target sequence (P02791 2-175 limits assumed): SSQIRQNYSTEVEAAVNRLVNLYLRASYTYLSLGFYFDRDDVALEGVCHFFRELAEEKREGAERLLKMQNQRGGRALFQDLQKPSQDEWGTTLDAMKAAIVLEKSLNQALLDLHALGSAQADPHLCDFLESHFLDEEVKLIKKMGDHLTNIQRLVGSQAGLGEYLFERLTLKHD
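Horse-spleen apoferritin (10 uM) in 50% saturated 1-aminoanthracene in PBS was incubated 10 min at room temperature with compound. Fluorescence (ex 380, em 535 nm) was normalized to free and bound 1-AMA, with concentration-response fitted by a four-parameter Hill equation.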
Glioma ERSR ind – inducers of ER stress response in human glioma cells | Potency, µM, for inactives: top-dose activation, usual class: activators | 420,000 tested, 0.02% active | AID 602332 | U87-MG GRP78 promoter luciferase reporter, 16 h; note: series mostly up to about 76 µM; % of control where 0% means no effect; nearly all actives have a fitted effect of over 35% in size
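ERSR induction read as luciferase luminescence (Bright-Glo, 10 min at room temperature) in stably transfected human U87-MG glioma cells exposed to compounds for 16 h, using GRP78 as sensor.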
TrxR1 substrate – is turned over as a substrate by rat TrxR1; O89049; purified TrxR1 substrate turnover, NADPH consumption readout; Potency, µM (top dose mostly 114 µM), without a hit: at the highest dose activity change, negative = substrate turnover; 390,000 tested, 0.01% active; AID 588456; note: % is set by controls: 0 for no effect and ±100 for the full control effect; nearly all actives have a fitted effect of over 50% in size
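Rat TrxR1, dispensed at 90 nM, was prereduced with 400 uM NADPH (final) for 5 min at ~22 deg C, then incubated with compound 15 min before 400 uM selenite. A first-read NADPH fluorescence drop versus no-compound background flagged substrates.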
rTrxR1 inhibitor – blocks rat thioredoxin reductase 1 | recombinant rTrxR1, NADPH fluorescence consumption, selenite substrate | O89049 | AID 588453 | Potency, µM (highest dose often 114 µM), for inactives: at the highest dose activity change, negative = inhibition, most hits filed as inhibitors | 390,000 tested, 1% active; note: % is set by controls: 0 for no effect and ±100 for the full control effect; nearly all actives have a fitted effect of over 65% in size
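Rat TrxR1 (90 nM in the dispensed reagent) was pre-reduced with 400 uM NADPH for 5 min at room temperature, then incubated with compound for 15 min. After 400 uM selenite was added, NADPH fluorescence (Ex 340/Em 450 nm) was followed for 8 min.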
mIDH1 inhibitor – human IDH1 R132H inhibition | IDH1-R132H enzyme, NADPH consumption, diaphorase/resazurin fluorescence | 390,000 tested, 0.093% active | O75874 | Potency, µM (top dose mostly 76.6 µM), for inactives: top-dose activity change, negative = inhibition, actives largely listed as inhibitors; note: % is set by controls: 0 for no effect and ±100 for the full control effect; nearly all actives have a fitted effect of over 65% in size
Target sequence (O75874 whole entry R132H, stated change not applied): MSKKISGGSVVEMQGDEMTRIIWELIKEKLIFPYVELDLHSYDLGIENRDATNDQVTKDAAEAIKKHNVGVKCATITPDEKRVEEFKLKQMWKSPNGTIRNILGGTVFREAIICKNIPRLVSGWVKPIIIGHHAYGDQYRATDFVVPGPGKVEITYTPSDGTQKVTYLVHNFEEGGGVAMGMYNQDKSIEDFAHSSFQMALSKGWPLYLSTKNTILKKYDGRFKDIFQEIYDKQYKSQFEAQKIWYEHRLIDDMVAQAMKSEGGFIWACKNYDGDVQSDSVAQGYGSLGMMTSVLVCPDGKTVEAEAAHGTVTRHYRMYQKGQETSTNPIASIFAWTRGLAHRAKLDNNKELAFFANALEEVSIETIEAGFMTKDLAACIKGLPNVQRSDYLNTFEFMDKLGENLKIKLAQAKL
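IDH1-R132H (0.5 ug/mL dispensed) in pH 7.5 Tris buffer was preincubated 30 min with compound, then given a substrate mix of 0.016 mM NADPH and 2 mM alpha-KG for 80 min at room temperature; remaining NADPH was read by diaphorase/resazurin fluorescence.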
The depositor's hits bear a star; ? = inconclusive; / = no result given; ! = not confirmed by another sample; [ ] = dose if it differs, or a comment. Only some compounds are listed: those with a hit (about 1.7% of all), similar ones and a draw of the others. Calls come from the whole dose curve; as a rule, active = well fitted curve in the direction sought with a large enough effect; inconclusive = small, poorly fitted or top-dose-only effect, or another doubt; inactive = no such curve, though single readings can be large; an effect the other way counts as inactive or inconclusive. Potency is the fitted concentration of half-maximal effect.

SMILES	ALOX12 inh	Anesthetic bind	Glioma ERSR ind	TrxR1 substrate	rTrxR1 inhibitor	mIDH1 inhibitor
O=C(N/C(=C\c1ccco1)C(=O)N1CCCC1CO)c1ccccc1 (centres undefined)	-24.1%	1.0%	-5.0%	-15.0%	39.8µM*	-8.0%
Oc1ccc(/C=N/N(Cc2ccccc2)c2ccccc2)c(O)c1O	39.8µM*	-18.9%	-2.7%	-3.0%[57.1 µM]	-6.4%[57.1 µM]	3.3%
C=CCN1C=C2C(=O)C(C)(OC(=O)C3CCCC3)C(=O)C(c3ccccc3)=C2C=C1CCCC(=O)OC (centres undefined)	347.6%	-10.1%	-2.8%	2.7%	79.4µM*	14.5%
O=C(NC(=S)NC12CC3CC(CC(C3)C1)C2)c1ccc(F)cc1	22.4µM*	/	-4.6%	14.3%[57.1 µM]	-11.3%	3.1%
O=C(Nc1ccccc1N1CCCCC1)c1ccc(-c2cccc(Cl)c2)o1	-0.3%	-6.0%	-3.1%	7.8%[57.1 µM]	11.8%[57.1 µM]	-0.9%
CCc1ccccc1NC(=O)CN(C)Cc1c(O)ccc2ccccc12	?	-1.4%	9.2%	6.1%	39.8µM*	7.2%
CCCCNc1oc(/C=C/c2cccs2)nc1C#N	24.1%	/	/	/	/	/
CC(C)C(=O)Nc1ccc(NC(=O)c2cccs2)cn1	44.7µM*	-6.9%	2.6%	0.0%	0.3%	2.2%
NC(=O)Cc1c[nH]c2ncc(-c3cccc(N4CCOCC4)c3)cc12	5.6%[176 µM]	/	/	/	/	/
COCCn1c(C)cnc1C1CCN(S(=O)(=O)c2ccc(C#N)cc2)C1 (centres undefined)	34.5%	/	/	/	/	/
C#CCOCCOCCOCCNc1nc(N2CCN(C(=O)[C@H](Cc3cc4ccccc4[nH]3)n3cc(C(N)CC(C)C)nn3)CC2)nc(N2CCN(C(=O)[C@H](CCC(=O)O)n3cc(C(N)[C@H](C)CC)nn3)CC2)n1 (some centres undefined)	/	-8.0%	-4.6%	3.6%	?	5.0%
Fc1c(F)c(C(F)(F)F)c(F)c(F)c1Sc1c(F)c(F)c(C(F)(F)F)c(F)c1F	-20.3%	/	/	/	/	/
Cc1sc(C(C2C(=O)CC(C)(C)CC2=O)C2C(=O)CC(C)(C)CC2=O)cc1[N+](=O)[O-]	?	-22.0%	?	-7.0%	2µM*	-1.7%
COC(=O)c1sc2ncccc2c1OCc1c(Cl)cccc1Cl	39.8µM*	?	-4.8%	9.6%	17.7%	1.0%
CC1(C)CC(=O)C(C(c2cc([N+](=O)[O-])ccc2Cl)C2C(=O)CC(C)(C)CC2=O)C(=O)C1	149.9%	/	-1.1%	7.5%	?	-6.7%
COc1ccc(Cn2nnnc2C(c2ccccc2OC)N2CCC(C(N)=O)CC2)cc1 (centres undefined)	18.7%	-10.3%	-1.1%	6.7%[57.1 µM]	11.3%[57.1 µM]	2.0%
COC(=O)CCCC1=CC2=C(c3ccccc3)C(=O)C(C)(OC(=O)C3CCCC3)C(=O)C2=CN1C1CC1 (centres undefined)	-8.4%	2.3%	-3.6%	-4.0%[57.1 µM]	-15.7%[57.1 µM]	0.0%
CC(C)(C)NC(=S)NC(=O)C12CCC3CC(CC(C3)C1)C2	31.6µM*	-10.6%	-3.0%	-3.7%	-6.1%	-13.1%
C=C(C)C1CC=C(C)/C(=N/NC(=O)COc2ccc(C)cc2)C1 (centres undefined)	1.9%	4.4%	-1.4%	7.8%	5.4%	-0.6%
COc1ccc(-c2noc(Cn3c(=O)c4ccccc4n(CC(=O)Nc4cccc(OC)c4)c3=O)n2)cc1	-21.2%	-10.9%	-2.4%	-0.2%	19.5%	0.0%
Cc1n[nH]c(=O)c2c(NC(=O)CSc3ccc(F)cc3)oc(C)c12	?	/	1.5%	-11.2%	-20.5%	4.2%
COc1cccc(N(C(=O)c2cnccn2)C(C(=O)NC2CCCCC2)c2ccc(Cl)cc2)c1 (centres undefined)	27.0%	-2.2%	-2.7%	3.5%[57.1 µM]	34.2%[57.1 µM]	-5.9%
COc1ccc(S(=O)(=O)/N=C2/NC(=O)/C(=C\c3ccco3)S2)cc1	39.8µM*	-6.6%	-1.0%	-19.1%	?	-1.9%
CC(C(=O)Nc1ccc(F)cc1Cl)N1CCN(c2ccc(O)cc2)CC1 (centres undefined)	39.8µM*	/	/	/	/	/
Cc1cccc(-n2nc(-c3c(C)nc4scc(CC(=O)NC5CC5)n4c3=O)cc2C)c1	31.6%	/	/	/	/	/
O=C1NC(=S)S/C1=C\C=C\c1ccc([N+](=O)[O-])o1	?	-19.6%	-16.3%	-23.2%	10µM*	8.1%
Cc1ccc(-c2cc(-c3ccc(F)cc3)nc(N)c2C#N)o1	6.31µM*	15.1%	-11.2%	95.2%	?	2.6%
Cc1ccc(CN(CC2CCCO2)C(=O)CN2C(=O)C(C(C)C)Oc3ccccc32)o1 (centres undefined)	-14.7%	?	-3.9%	-1.6%	10µM*	8.6%

Screening results from PubChem.
